An excerpt weighted towards active compounds, which were near 4.7% of everything screened.
D1 antag – Antagonist of Human D 1 Dopamine Receptor: qHTS; D(1A) dopamine receptor (Homo sapiens), P21728; HEK293 TREx D1 cells, calcium flux, dopamine EC80; active compounds read low; activity change, negative = inhibition, % at 10 µM; 360,000 tested, 3.2% active; AID 504652, 2011; in the data active = activity change below about -30%
Target sequence (P21728 whole entry, looked up): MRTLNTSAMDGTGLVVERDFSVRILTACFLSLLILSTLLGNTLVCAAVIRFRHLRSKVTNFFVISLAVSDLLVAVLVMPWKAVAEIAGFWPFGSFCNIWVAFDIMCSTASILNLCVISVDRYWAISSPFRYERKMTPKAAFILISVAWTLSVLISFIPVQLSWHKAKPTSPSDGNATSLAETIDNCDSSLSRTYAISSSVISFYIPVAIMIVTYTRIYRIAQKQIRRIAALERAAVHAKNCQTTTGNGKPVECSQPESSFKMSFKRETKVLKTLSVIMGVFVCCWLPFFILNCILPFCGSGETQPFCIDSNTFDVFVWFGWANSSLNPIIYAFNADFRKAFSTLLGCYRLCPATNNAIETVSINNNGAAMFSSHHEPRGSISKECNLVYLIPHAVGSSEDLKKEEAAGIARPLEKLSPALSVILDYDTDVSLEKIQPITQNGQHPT
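Inducible Hek293 Trex D1 cells (tetracycline, overnight, 30 C). Calcium dye 30–90 min RT. Antagonist mode: EC80 dopamine added after 180 s compound read.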
TRHR PAM – qHTS for Small Molecule Agonists and Allosteric Enhancers of Human TRH Receptor: Primary Screen for Enhancers. Thyrotropin-releasing hormone receptor (Homo sapiens), P34981. 360,000 tested, 0.66% active. TRHR cells, fluo-8 calcium fluorescence, EC20 TRH enhancement. enhancement, % at 2 µM; in the data active = enhancement above about 30%
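TRHR-expressing cells loaded with fluo-8 calcium dye were read kinetically (ex 480/em 530) during compound addition, then stimulated with an EC20 of TRH (10 nM final). Enhancement of the Gq-mediated intracellular calcium response was scored.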
D1 agonist – Allosteric Agonists of the Human D1 Dopamine Receptor: qHTS. D(1A) dopamine receptor (Homo sapiens), P21728. HEK293 T-REx D1 cells, calcium flux, agonist mode. activation, % at 2 µM. 360,000 tested, 1% active. AID 504660, 2011
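Tetracycline-induced HEK293 TREx D1 cells, force-coupled to calcium signalling, were dye-loaded with a no-wash calcium kit. Compound was pin-added after a 10 s baseline. Fluorescence was read kinetically at 1 cycle/s for 180 s, with calcium rises flagged as agonism.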
D1 potentiator – Potentiators of Human D1 Dopamine Receptor: qHTS; D(1A) dopamine receptor (Homo sapiens), P21728; HEK293 TREx D1 cells, calcium flux, dopamine EC20 potentiation; potentiation, % at 10 µM; 360,000 tested, 0.036% active; AID 504651, 2011; in the data active = potentiation above about 30%
TRHR agonist – qHTS for Small Molecule Agonists and Allosteric Enhancers of Human TRH Receptor: Primary Screen for Agonists | Thyrotropin-releasing hormone receptor (Homo sapiens), P34981 | TRHR cells, calcium flux fluo-8, FDSS agonist mode | activation, % at 2 µM | 360,000 tested, 0.18% active | AID 493084, 2011
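TRHR-expressing cells, plated overnight in medium with 10% serum, were loaded with fluo-8 calcium dye at room temperature. After a 10 s baseline, library compound was pin-added and calcium release was recorded kinetically (ex 480/em 530) as agonist response.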
Each line names hits and unclear results; the compound was inactive in the other large screens. Rule as the data show it, unless noted: active = activation above about 30%; inactive = the rest.

COc1ccc(-c2nc3ccccc3n3c(-c4cccc(C)c4)c4c(=O)n(C)c(=O)n(C)c4c23)cc1	none
Cc1c(C(=O)N(C)C)sc2c1c(=O)n(-c1ccc(Cl)cc1)c(=O)n2CC(=O)C(C)(C)C	none
CCOc1ccc(C(=O)c2cn(CC(=O)Nc3ccc(OC)cc3)c3cc4c(cc3c2=O)OCO4)cc1	none
CC(C)CN(C(=O)COC(=O)c1ccc([N+](=O)[O-])o1)C1CCS(=O)(=O)C1 (stereo not given)	D1 antag -32.4
Cc1ccccc1C(=O)Nc1cc(S(=O)(=O)N2CCCCC2)ccc1N1CCN(C)CC1	none
O=S(=O)(c1cccc(NC(=S)N2CCN(c3ccc(F)cc3)CC2)c1)C(F)F	D1 antag -35
CCOc1ccc(NS(=O)(=O)c2ccc(C(=O)NCC(c3ccco3)N3CCCC3)cc2)cc1 (stereo not given)	D1 agonist 53.9 (no result: D1 potentiator)
COc1ccc(-n2c(COc3cccc4ccccc34)nnc2SCC(=O)NCc2ccco2)cc1	D1 antag -34
CCOC(=O)N1CCc2c(sc3ncn(Cc4ccc(F)cc4)c(=O)c23)C1	none
O=C(NCCc1ccc(Cl)cc1)c1cnc2sc(N3CCOCC3)nn2c1=O	none
COc1ccc(C(=O)NNC(=S)NC(=O)C(C)(C)C)cc1	D1 antag -35, D1 agonist 306, TRHR agonist 79
CCOc1cccc(-c2c(C(=O)N/N=C/c3ccsc3)nnn2-c2nonc2N)c1	D1 agonist 72
COc1ccc(C2/C=C\CN(C(=O)C3CCCC3)CC(=O)N2Cc2ccc(F)cc2)cc1 (stereo not given)	D1 antag -34
CCCOC(=O)c1ccc(NC(=O)c2ccc(Br)o2)cc1	D1 antag -32
CC1S/C(=N/N=C/c2ccco2)N(Cc2ccccc2)C1=O (stereo not given)	D1 antag -40
CCN(CC)CCCNC(=O)Cn1nc(C)n2c(cc3sccc32)c1=O	none
CCC1(C)Cc2c(sc3nc(SC)n(-c4ccc(C)cc4)c(=O)c23)CO1 (stereo not given)	none
CCOC(=O)C1(CCc2ccccc2)CCN(C(=O)CN2C(=O)CSC2=O)CC1	D1 agonist 47.7
COc1cccc(Nc2nnc(-c3cc4ccc(O)cc4oc3=O)s2)c1	D1 agonist 369, TRHR agonist 70
Cc1nnc(SCC(=O)Nc2ccccc2NC(=O)CSc2nnc(C)s2)s1	D1 antag -33
Cc1noc(C)c1COc1ccc(C(=O)O)cc1	TRHR PAM 32
O=c1cc(-c2ccccc2Cl)oc2c(NS(=O)(=O)c3cc(Cl)cc(Cl)c3O)ccc(O)c12	D1 antag -52, D1 agonist 82
Cc1cc(N2CCCC2)c(F)cc1/C=C\[N+](=O)[O-]	D1 agonist 400
COc1ccc(C(=O)NNC(=O)C(NC(=O)c2ccccc2NC(=O)c2ccco2)C(C)C)cc1 (stereo not given)	none
CCOC(=O)c1c(C)[nH]c(C)c1S(=O)(=O)NCC(=O)Nc1cccc(C(F)(F)F)c1	D1 antag -40
Cc1ccc(Cl)cc1N1CCN(S(=O)(=O)c2cn(C)cn2)CC1	D1 antag -34.6
CC(C)C[C@@H](CSc1ccccc1)N1CCN(CCc2ccccc2)CCC1=O	none
COc1ccccc1C(=O)Nc1ccc2oc(-c3cccc4c(Br)cccc34)nc2c1	none
O=C(CSc1nc2ccccc2[nH]1)Nc1ccc(F)c(F)c1	none
CS(=O)(=O)c1cccc(C(=O)NCc2ccccc2)c1	none
O=C(c1cnn2c(C(F)(F)F)cc(-c3cccs3)nc12)N1CCN(C(c2ccccc2)c2ccccc2)CC1	D1 antag -47
CCCc1cc(N2CCN(c3ccccc3F)CC2)n2cnnc2n1	none
COc1cc(C(=O)NCc2nc(-c3ccc(Cl)cc3)no2)cc(OC)c1OC	none
N#Cc1c(C(F)(F)F)cc(-c2ccco2)nc1SCc1ccncc1	D1 agonist 36.6
CN1CCN(C(=O)c2ccc(CSc3ccc(Cl)cc3)cc2)CC1	D1 antag -30
COc1ccc2[nH]cc(C(O)CN3CCN(c4ccccc4)CC3)c2c1 (stereo not given)	none
CCOc1ccc(OCC(=O)NCCS(=O)(=O)N2CCN(c3cccc(Cl)c3)CC2)cc1	none
Cn1c(SCC(=O)N/N=C/C=C\c2ccco2)nc2ccccc21	none
O=C(CN(c1cccc(C(F)(F)F)c1)S(=O)(=O)c1ccc(Cl)c([N+](=O)[O-])c1)NCc1ccccc1	D1 antag -30.8
COc1ccc(C(CCNC(C)c2ccccc2)c2ccc(F)cc2)cc1 (stereo not given)	D1 agonist 55.5
CC(=O)c1cccc(NC(=O)C(C)OC(=O)Cc2n[nH]c(=O)c3ccccc23)c1 (stereo not given)	D1 antag -34
COc1ccc(-c2cc(C(F)(F)F)nc(NCc3ccccc3)n2)cc1	D1 agonist 31
COc1ccc(NCc2cc3ccc(OC)cc3n(CC(=O)Nc3ccc(C)c(C)c3)c2=O)cc1	none
Cc1ccc(Cl)cc1N1CCN(S(=O)(=O)c2ccc3[nH]c(=O)ccc3c2)CC1	D1 antag -89.2
COc1cccc(-c2nn(-c3ccccc3)cc2/C=C\C(=O)c2cccs2)c1	D1 agonist 33.2
Cc1ccc(C)c(Cn2c(=O)cc(C)c3c(C)nn(-c4cccc(F)c4)c32)c1	none
O=S(=O)(Cc1ccccc1)N1CCN(c2ncccn2)CC1	D1 antag -51
Cc1ccc(OCCSc2nc3ccccc3n2CCC(=O)O)cc1C	none
CN1CCc2c(sc3c2c(=O)n(-c2ccc(Cl)cc2)c2nncn32)C1	D1 antag -60
CC(=O)c1ccc(NC(=O)CN2CCN(S(=O)(=O)c3ccc4ccccc4c3)CC2)cc1	D1 antag -35, D1 agonist 35 (no result: D1 potentiator)
COc1cc(NC(=O)Cn2ccc3ccccc3c2=O)cc(OC)c1OC	none
Cc1ccc(O)c(NC(=O)c2cc(-c3ccccc3Cl)on2)c1	D1 antag -33
O=C(NCCCN1CCN(c2ccccc2)CC1)c1sc2ncccc2c1-n1cccc1	none
COc1ccccc1NC(=O)CSc1nc2ccccc2c(=O)n1CCC(=O)NC1CCCCC1	none
Cc1ccc(-c2cc(NC(=O)COc3c(C)cc(C)cc3C)on2)cc1	none
CCC(C)(C)C1CCc2c(sc(NC(=O)C3c4ccccc4Oc4ccccc43)c2C(N)=O)C1 (stereo not given)	TRHR PAM 43
Cc1cc(Cl)ccc1N=c1ssnc1Cl	D1 agonist 30
Cc1ccc(Cc2nc3ccccc3nc2SCC(=O)N2CCCc3ccccc32)cc1	none

Screening data: PubChem, National Center for Advancing Translational Sciences (NCATS)
